Results as given in PubChem BioAssay.
Calls of active or inactive are those of the source.

Assays:
[1] = small molecules captured by biotinylated probe aFSTL3 – biochemical, small-molecule microarray, fluorescence 635/667, stem cell growth factor project, primary screen (AID 1064); details: higher = more signal;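 also: measures binding of the biotinylated anti-FSTL3 antibody to printed compounds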
[2] = binders from COS7 lysate, DM2A8 probe, primary screen, torsin A project, cell lysate, small-molecule microarray, fluorescence 635/667 (AID 1065); details: higher = more signal, COS7 lysate expressing mutant human TOR1A
[3] = small molecules captured by biotinylated probe aFGF2 – biochemical, small-molecule microarray, fluorescence 635/667, stem cell growth factor project, primary screen (AID 1067); details: higher = more signal;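 also: measures binding of biotinylated aFGF2 protein to printed compounds on slides; z-score merges feature fluorescence and signal-to-noise across triplicate slides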
[4] = small molecules captured by biotinylated probe aFGF10 – biochemical, small-molecule microarray, fluorescence 635/667, stem cell growth factor project, primary screen (AID 1071); details: higher = more signal;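 also: score merges 667 nm spot intensity and signal to noise from triplicate slides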
[5] = target: Neurogenic locus notch homolog protein 2 (Homo sapiens) (UniProt Q04721); assay: small molecules binding Notch2 protein – biochemical, small-molecule microarray, 635 nm fluorescence, stem cell growth factors, primary screen (AID 1073); details: higher = more signal
[6] = target: Pro-neuregulin-1, membrane-bound isoform (Homo sapiens) (UniProt Q02297); assay: small molecules binding neuregulin-1 protein – biochemical, small-molecule microarray, fluorescence 635/667, psychiatric disease protein project, primary screen (AID 1075); details: NRG1 binding, 635 nm fluorescence, higher = more signal;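 also: score combines 667 nm spot fluorescence with signal to noise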
[7] = system: Neuregulin-1 EGF-like domain; assay: small molecules binding NRG1 EGF domain – biochemical, small-molecule microarray, 635 nm fluorescence, primary screen (AID 1081); details: higher = more signal;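 also: binding of the protein to compounds printed on small-molecule microarray slides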
[8] = FRG1 expression reporter modulators in myotubes – cell-based, C2C12 myotubes, firefly/Renilla luciferase, luminescence, FRG1 inhibition for FSHD, primary screen (AID 1084); details: FRG1 promoter luciferase, higher = more signal, called active from +8 up or from −8 down
[9] = small molecules captured by biotinylated probe aFST – biochemical, small-molecule microarray, fluorescence 635/667, stem cell growth factor project, primary screen (AID 1086); details: higher = more signal;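 also: score merges 667 nm fluorescence with signal-to-noise of each printed compound spot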
[10] = binders of probe aHhip on microarray, primary screen, stem cell growth factor project, biochemical, small-molecule microarray, fluorescence 635/667 (AID 1087); details: higher = more signal;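 also: score merges spot fluorescence at 667nm with spot signal to noise ratio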
[11] = system: PRMT1 (protein arginine N-methyltransferase 1); assay: small molecules binding arginine methyltransferase PRMT1 – biochemical, small-molecule microarray, 635 nm fluorescence, primary screen (AID 1088); details: higher = more signal;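 also: binding of Prmt1 protein to compounds spotted on small-molecule microarray slides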
[12] = growth effects on S. cerevisiae YJM789 – YJM789 clinical isolate, OD600, 24 h, basal, primary screen (AID 1089); details: higher = more signal, called active from +8 up or from −8 down;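 also: growth of clinical yeast isolate S. cerevisiae YJM 789 seeded 1000 cells per well; test concentration not given here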
[13] = S. pombe growth modifiers, basal conditions – strain 972, OD600, 24 h, no modulator, primary screen (AID 1090);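 also: basal condition with compound alone and no growth modifier present; test concentration not given here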; details: S. pombe 972 growth, higher = more signal, called active from +8 up or from −8 down
[14] = budding yeast growth modifiers under rapamycin – strain BY4716, OD600, 96 h, primary screen (AID 1091); also: test concentration not given here; details: S. cerevisiae BY4716 + rapamycin, higher = more signal, called active from +8 up or from −8 down
[15] = target: Torsin-1A-interacting protein 2 (Homo sapiens) (UniProt Q8NFQ8); assay: small molecules binding lysate-expressed LULL1 – cell lysate, human LULL1 lysate, 635/667 nm fluorescence, primary screen (AID 1092); details: small-molecule microarray, hLULL1 lysate binding, 635 nm fluorescence; higher = more signal;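 also: probe is lysate of COS7 cells overexpressing human LULL1; score merges per-feature 667 nm fluorescence with signal-to-noise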
[16] = optical density change of DRC41 E. coli – strain DRC41, OD650, 24 h, E. coli filamentation project, primary screen (AID 1093);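 also: MC1000 strain lacking acrAB efflux and sulA so SOS filamentation is blocked; test concentration not given here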; details: E. coli DRC41 growth, higher = more signal, called active from +8 up or from −8 down
[17] = probe aLefty2 binding to arrayed compounds – biochemical, biotinylated probe, 635/667 nm fluorescence, primary screen (AID 1094); details: small-molecule microarray, higher = more signal;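 also: score merges spot fluorescence near 667 nm with spot signal-to-noise ratio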
[18] = system: Noggin (protein binding on small-molecule microarray); assay: small molecules binding Noggin protein – biochemical, 635/667 nm fluorescence, primary screen (AID 1095); details: 635 nm fluorescence, higher = more signal;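 also: score merges 667 nm feature fluorescence with signal to noise over triplicate slides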
[19] = target: Neurogenic locus notch homolog protein 3 (Homo sapiens) (UniProt Q9UM47); assay: small molecules binding NOTCH3 protein – biochemical, 635/667 nm fluorescence, primary screen (AID 1096); details: small-molecule microarray, 635 nm fluorescence, higher = more signal
[20] = probe aEGFR binding to arrayed compounds – biochemical, biotinylated probe, 635/667 nm fluorescence, primary screen (AID 1097); details: small-molecule microarray, higher = more signal;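 also: probe is a biotinylated anti-EGFR antibody binding compounds printed on slides; score combines fluorescence near 667 nm and signal to noise of each spot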

Chain of Pro-neuregulin-1, membrane-bound isoform (Homo sapiens) (Q02297 whole entry, looked up, the tested form may be a part, canonical isoform): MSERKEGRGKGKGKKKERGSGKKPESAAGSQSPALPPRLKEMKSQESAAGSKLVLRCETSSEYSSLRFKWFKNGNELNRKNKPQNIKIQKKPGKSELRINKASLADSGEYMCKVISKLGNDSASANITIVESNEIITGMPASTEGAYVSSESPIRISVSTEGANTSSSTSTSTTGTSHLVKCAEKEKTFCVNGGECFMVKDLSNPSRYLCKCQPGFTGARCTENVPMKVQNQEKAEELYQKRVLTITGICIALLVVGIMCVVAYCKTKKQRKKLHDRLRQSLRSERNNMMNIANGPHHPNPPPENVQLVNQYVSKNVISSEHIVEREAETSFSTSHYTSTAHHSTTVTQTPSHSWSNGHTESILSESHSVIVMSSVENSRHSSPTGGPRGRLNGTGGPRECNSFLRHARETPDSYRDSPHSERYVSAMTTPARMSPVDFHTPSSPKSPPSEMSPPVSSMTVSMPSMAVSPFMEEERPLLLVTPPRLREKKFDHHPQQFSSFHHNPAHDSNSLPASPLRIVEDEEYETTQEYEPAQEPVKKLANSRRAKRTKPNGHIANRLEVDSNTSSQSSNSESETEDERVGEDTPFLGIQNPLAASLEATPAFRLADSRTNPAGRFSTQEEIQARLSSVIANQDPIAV
Chain of Torsin-1A-interacting protein 2 (Homo sapiens) (Q8NFQ8 whole entry, looked up): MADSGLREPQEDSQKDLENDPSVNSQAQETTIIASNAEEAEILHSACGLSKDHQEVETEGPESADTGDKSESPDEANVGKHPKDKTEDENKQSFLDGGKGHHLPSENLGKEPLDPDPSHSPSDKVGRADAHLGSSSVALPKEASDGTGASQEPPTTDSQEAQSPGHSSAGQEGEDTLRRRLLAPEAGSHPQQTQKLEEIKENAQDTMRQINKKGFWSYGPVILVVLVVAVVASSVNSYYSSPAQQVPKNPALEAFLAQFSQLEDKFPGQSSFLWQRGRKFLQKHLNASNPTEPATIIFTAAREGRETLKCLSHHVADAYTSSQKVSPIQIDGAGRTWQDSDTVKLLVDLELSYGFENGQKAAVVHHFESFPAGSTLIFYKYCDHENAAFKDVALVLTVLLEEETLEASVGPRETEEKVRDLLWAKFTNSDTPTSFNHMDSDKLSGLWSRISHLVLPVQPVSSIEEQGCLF
Chain of Neurogenic locus notch homolog protein 3 (Homo sapiens) (Q9UM47 whole entry, looked up): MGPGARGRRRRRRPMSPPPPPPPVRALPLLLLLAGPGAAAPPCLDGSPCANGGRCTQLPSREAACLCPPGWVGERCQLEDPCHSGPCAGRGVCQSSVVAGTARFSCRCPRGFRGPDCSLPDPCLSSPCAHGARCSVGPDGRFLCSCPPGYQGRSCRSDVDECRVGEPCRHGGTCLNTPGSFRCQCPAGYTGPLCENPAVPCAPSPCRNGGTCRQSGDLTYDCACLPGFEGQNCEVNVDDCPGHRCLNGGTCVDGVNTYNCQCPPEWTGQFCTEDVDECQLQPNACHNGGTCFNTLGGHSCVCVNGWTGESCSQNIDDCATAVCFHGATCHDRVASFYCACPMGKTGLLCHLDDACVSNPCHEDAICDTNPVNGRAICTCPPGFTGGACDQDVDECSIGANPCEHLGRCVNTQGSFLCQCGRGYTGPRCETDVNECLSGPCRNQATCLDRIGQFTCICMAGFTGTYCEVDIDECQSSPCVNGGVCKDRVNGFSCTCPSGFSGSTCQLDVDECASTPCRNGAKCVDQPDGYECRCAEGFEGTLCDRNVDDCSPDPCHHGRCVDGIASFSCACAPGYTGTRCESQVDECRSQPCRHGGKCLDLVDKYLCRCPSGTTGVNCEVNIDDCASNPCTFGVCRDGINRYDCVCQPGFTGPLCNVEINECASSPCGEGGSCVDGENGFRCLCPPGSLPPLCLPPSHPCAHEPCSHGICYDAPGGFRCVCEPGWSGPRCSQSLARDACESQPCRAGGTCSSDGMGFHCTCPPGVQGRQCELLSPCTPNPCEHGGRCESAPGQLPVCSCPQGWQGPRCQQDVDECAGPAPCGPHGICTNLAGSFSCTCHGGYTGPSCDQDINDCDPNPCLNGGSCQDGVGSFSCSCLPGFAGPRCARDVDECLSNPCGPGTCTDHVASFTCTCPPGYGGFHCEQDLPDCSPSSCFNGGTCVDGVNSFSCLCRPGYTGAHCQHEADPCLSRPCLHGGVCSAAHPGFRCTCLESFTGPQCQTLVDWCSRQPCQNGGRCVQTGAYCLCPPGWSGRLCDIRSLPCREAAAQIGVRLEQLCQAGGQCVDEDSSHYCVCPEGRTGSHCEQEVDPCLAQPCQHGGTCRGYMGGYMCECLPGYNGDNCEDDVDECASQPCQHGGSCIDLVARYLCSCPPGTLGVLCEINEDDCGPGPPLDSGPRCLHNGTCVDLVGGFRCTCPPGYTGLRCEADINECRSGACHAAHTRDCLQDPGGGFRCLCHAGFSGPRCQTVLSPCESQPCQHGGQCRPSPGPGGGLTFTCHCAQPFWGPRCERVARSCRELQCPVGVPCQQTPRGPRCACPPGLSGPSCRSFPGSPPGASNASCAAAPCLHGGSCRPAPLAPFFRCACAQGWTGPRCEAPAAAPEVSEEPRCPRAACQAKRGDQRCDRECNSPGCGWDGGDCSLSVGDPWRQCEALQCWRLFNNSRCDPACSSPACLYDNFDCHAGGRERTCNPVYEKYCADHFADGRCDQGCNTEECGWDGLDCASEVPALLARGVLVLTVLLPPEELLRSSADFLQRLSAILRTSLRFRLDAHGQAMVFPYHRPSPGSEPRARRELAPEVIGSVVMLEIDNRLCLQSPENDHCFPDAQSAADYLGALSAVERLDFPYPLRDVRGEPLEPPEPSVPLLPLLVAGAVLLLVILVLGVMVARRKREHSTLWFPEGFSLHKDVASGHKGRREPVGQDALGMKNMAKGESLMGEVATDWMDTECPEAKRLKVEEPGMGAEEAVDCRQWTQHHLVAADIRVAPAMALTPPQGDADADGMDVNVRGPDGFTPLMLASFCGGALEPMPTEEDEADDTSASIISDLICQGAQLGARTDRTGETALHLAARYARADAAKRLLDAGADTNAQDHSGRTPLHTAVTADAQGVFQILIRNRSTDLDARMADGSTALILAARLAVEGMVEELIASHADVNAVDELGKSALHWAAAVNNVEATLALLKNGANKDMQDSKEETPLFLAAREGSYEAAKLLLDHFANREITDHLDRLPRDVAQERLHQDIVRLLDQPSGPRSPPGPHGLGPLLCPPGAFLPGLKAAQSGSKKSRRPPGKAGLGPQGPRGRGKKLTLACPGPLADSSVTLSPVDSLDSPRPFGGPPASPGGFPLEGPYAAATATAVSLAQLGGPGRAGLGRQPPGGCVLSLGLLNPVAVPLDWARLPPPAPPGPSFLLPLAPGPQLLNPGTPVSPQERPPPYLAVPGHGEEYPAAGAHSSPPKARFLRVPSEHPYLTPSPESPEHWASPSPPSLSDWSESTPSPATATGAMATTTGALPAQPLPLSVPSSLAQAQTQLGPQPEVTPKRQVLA

SMILES | composite z-score [1] | composite z-score [2] | composite z-score [3] | composite z-score [4] | composite z-score [5] | composite z-score [6] | composite z-score [7] | z-score [8] | composite z-score [9] | composite z-score [10] | composite z-score [11] | z-score [12] | z-score [13] | z-score [14] | composite z-score [15] | z-score [16] | composite z-score [17] | composite z-score [18] | composite z-score [19] | composite z-score [20]
CCCC[C@H]1OB(O)C[C@H]2C1=C(C)Cn1c(=O)n(-c3ccccc3)c(=O)n12 | -0.396 | 0.383 | -0.116 | 0.365 | 0.585 | -0.0946 | 0.129 | -0.127 (inactive) | 0.292 | -0.0237 | 0.414 | 0.585 (inactive) | 1.19 (inactive) | 0.261 (inactive) | 0.262 | -0.314 (inactive) | -0.119 | 0.688 | 0.37 | -0.113
COCCCNC(=O)[C@@]1(Cc2ccccc2I)c2ccccc2C(=O)N(Cc2ccccc2)[C@H]1c1ccc(CO)cc1 | 0.094 | -0.785 | -0.142 | -0.487 | -1.61 | 0.542 | 1.34 | -4.46 (inactive) | -0.656 | 0.0695 | 0.96 | 0.411 (inactive) | 0.512 (inactive) | 0.951 (inactive) | 1.62 | 0.0006 (inactive) | -0.204 | -1.27 | -1.37 | -0.302
CCOC(=O)C[C@H]1[C@H](OC(=O)c2ccc(C(=O)c3ccccc3)cc2)[C@@H](NC(=O)c2ccc3ccccc3n2)c2cc(OCCCO)ccc2N1C(=O)c1ccc2ccccc2n1 | -0.153 | 0.0772 | -0.16 | 0.56 | 0.876 | 1 | 0.421 | -2.18 (inactive) | 0.845 | -0.201 | 0.424 | 0.179 (inactive) | 0.0242 (inactive) | 0.418 (inactive) | 1.34 | 1.12 (inactive) | 0.109 | 0.192 | 0.486 | 0.0746
COCCOC(=O)N1C(=O)[C@@]2(c3cc(C#CC4(O)CCCCCC4)ccc31)[C@H](c1ccc(O)cc1)N1[C@H](c3ccccc3)[C@H](c3ccccc3)OC(=O)[C@H]1[C@@H]2C(=O)N1CCc2cc(OC)c(OC)cc2C1 | 0.244 | -0.287 | -0.116 | -0.432 | -1.54 | 0.449 | 0.0919 | 0.0543 (inactive) | -0.538 | -0.268 | 1.56 | -0.749 (inactive) | -0.395 (inactive) | -0.494 (inactive) | 2.41 | 1.45 (inactive) | -0.0719 | -0.435 | -0.551 | -0.226
O=C(NCc1ccccc1)[C@@H]1c2ccccc2C(=O)N(Cc2cc(F)cc(C(F)(F)F)c2)[C@H]1c1ccc(CO)cc1 | -0.307 | 0.582 | -0.0598 | 0.0655 | 0.558 | 0.393 | 1.32 | -1.67 (inactive) | 0.0906 | -0.179 | 1.49 | 0.314 (inactive) | 0.252 (inactive) | -0.319 (inactive) | 2.82 | 0.387 (inactive) | -0.103 | 0.561 | 0.791 | 0.021
COC(=O)c1c2oc(c1C(=O)OC)C(=O)N[C@H](Cc1ccccc1)Cn1nncc1C1(CCCCC1)NC(=O)N[C@H](CO)CC2 | -0.442 | 0.158 | -0.0853 | 0.108 | 0.0153 | -0.0781 | 0.646 | -1.33 (inactive) | 0.233 | -0.212 | 0.702 | 0.776 (inactive) | 0.414 (inactive) | -0.178 (inactive) | 1.03 | 1.17 (inactive) | -0.205 | 0.311 | 0.17 | -0.115
CCOC(=O)C1=C[C@@H](C(C)(C)C)N(S(=O)(=O)c2ccc(C)cc2)[C@H]1c1ccc(Cl)c(Cl)c1 | -0.301 | 0.134 | 0.12 | 0.614 | 1.56 | 1.53 | 0.911 | -0.446 (inactive) | 0.514 | -0.236 | 1.46 | 0.771 (inactive) | 1.71 (inactive) | 2.44 (inactive) | 2.68 | -0.875 (inactive) | 0.201 | 0.346 | 1.09 | 0.239
CCN(CC)c1ccc(N2CC=CC34O[C@@H]5C=CCCOC(=O)C5[C@H]3C(=O)N(CCCO)[C@@H]4C2=O)cc1 (stereo not given in full) | -0.0768 | -0.288 | -0.158 | -0.332 | -0.816 | -0.613 | -0.0612 | -0.306 (inactive) | -0.177 | -0.134 | -0.664 | -0.452 (inactive) | -0.983 (inactive) | -0.282 (inactive) | -1.02 | 1.87 (inactive) | -0.122 | 0.232 | -0.155 | -0.162
O=c1cccc(-c2cccc3ccccc23)o1 | 0.745 | -0.378 | -0.0316 | -0.413 | -0.0766 | -0.159 | 0.75 | 3.63 (inactive) | 0.0143 | 0.0053 | -0.106 | -5.22 (inactive) | -13.3 (active) | 4.08 (inactive) | 0.877 | 1.48 (inactive) | 0.303 | -0.364 | -0.107 | -0.2
